{"source": "PubChem BioAssay AID1224856", "about": "(National Center for Advancing Translational Sciences (NCATS), 2016)", "note": "Records with an inconclusive call do not appear. Unmarked numbers belong to inactive results. Calls follow the shape of the dose curve; as a rule, active = well fitted curve in the direction sought with a large enough effect; inconclusive = small, poorly fitted or top-dose-only effect, or another doubt; inactive = no such curve, though single readings can be large or run the other way.", "data": [{"test": "Cell viability assay for measurement of the protective activity of small molecules against cell death caused by Zika virus infection in human astrocytes", "conditions": "human astrocytes ZIKV-induced death, ATP luminescence, 72 h; series mostly up to 46.1 µM; protection from virus-induced death: at the top concentration", "outline": "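Protection against Zika-induced death was measured in human astrocytes infected at 2 FFU/cell one hour after compound addition. After 72 h at 37 °C, ATP luminescence was read and converted to percent inhibition of the viability decrease.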", "values": [{"smiles": "Cc1[nH]c(C=C2C(=O)Nc3ccccc32)c(C)c1CCC(=O)O", "protection from virus-induced death": "3.65%"}, {"smiles": "CN(C)c1ccc(/C=C2\\C(=O)Nc3ccccc32)cc1", "protection from virus-induced death": "-2.02%"}, {"smiles": "[O-][n+]1ccccc1SSc1cccc[n+]1[O-]", "protection from virus-induced death": "-9.35% [at 88.3 µM]"}, {"smiles": "O[C@@H](COc1cccc2ncccc12)CN1CCN(C2c3ccccc3[C@@H]3[C@H](c4ccccc42)C3(F)F)CC1", "note": "(stereo partly specified)", "protection from virus-induced death": "-6.34%"}, {"smiles": "C[C@@H](N)c1ccc(C(=O)Nc2ccnc3[nH]ccc23)cc1", "protection from virus-induced death": "6.59%"}, {"smiles": "CN1CC[C@@]2(C)c3cc(OC(=O)Nc4ccccc4)ccc3N(C)[C@@H]12", "protection from virus-induced death": "4.98%"}, {"smiles": "O=C(O)c1cc([N+](=O)[O-])ccc1NCCCc1ccccc1", "protection from virus-induced death": "-1.03%"}, {"smiles": "Cc1ccc2c(n1)Oc1ccc(C(C)C(=O)OCC(=O)N(C)C)cc1C2", "note": "(stereo unspecified)", "protection from virus-induced death": "-0.871%"}, {"smiles": "Cc1ccc([N+](=O)[O-])[c]2c1[O][Hg]2", "protection from virus-induced death": "-10.2%"}, {"smiles": "c1ccc2[nH]c(-c3cscn3)nc2c1", "protection from virus-induced death": "-4.09%"}, {"smiles": "COC1(CS(=O)c2ccccc2)CCN(CCc2c[nH]c3ccc(F)cc23)CC1", "note": "(stereo unspecified)", "protection from virus-induced death": "-3.55%"}, {"smiles": "O=C1CCC[C@@H]2[C@H]3CCCN4CCC[C@@H](CN12)[C@@H]34", "protection from virus-induced death": "3.66%"}, {"smiles": "Cc1cccc(/C=C/c2ccccc2)n1", "protection from virus-induced death": "8.77%"}, {"smiles": "CCOCCOC(=O)/C=C/c1ccc(OC)cc1", "protection from virus-induced death": "19%"}, {"smiles": "O=C1C=CC[C@@H]2[C@H]3CCCN4CCC[C@@H](CN12)[C@@H]34", "protection from virus-induced death": "0.303%"}, {"smiles": "COc1cccc2c1C(=O)c1c(O)c3c(c(O)c1C2=O)C[C@@](O)(C(=O)CO)C[C@@H]3O[C@H]1C[C@H](N)[C@H](O[C@@H]2CCCCO2)[C@H](C)O1", "protection from virus-induced death": "-3.67%"}, {"smiles": "CC(C(=O)O)c1ccc2c(c1)[nH]c1ccc(Cl)cc12", "note": "(stereo unspecified)", "protection from virus-induced death": "-1.5%"}, {"smiles": "O=C1C[C@@H](c2ccc(O)cc2)Oc2cc(O)cc(O)c21", "protection from virus-induced death": "4.81%"}, {"smiles": "O=C(O)[C@@H](c1ccc(OCc2ccc3ccccc3n2)cc1)C1CCCC1", "protection from virus-induced death": "-1.24%"}, {"smiles": "COc1cccc(-c2ccc(NC(=O)C3=C(C(=O)O)CCC3)c(F)c2)c1", "protection from virus-induced death": "4.42%"}, {"smiles": "Cc1nc(N)sc1-c1ccnc(Nc2ccc(N3CCOCC3)cc2)n1", "protection from virus-induced death": "1.74%"}, {"smiles": "O=C(OCc1ccccc1)c1ccc(O)cc1", "protection from virus-induced death": "-3.82%"}, {"smiles": "CCCCCNC(=O)N1CCC(CN(Cc2ccc(Cl)cc2)Cc2ccc([N+](=O)[O-])s2)C1", "note": "(stereo unspecified)", "protection from virus-induced death": "0.395%"}, {"smiles": "COc1ccc(-c2cc(=O)c3c(O)cc(O)cc3o2)cc1O", "protection from virus-induced death": "1.16%"}, {"smiles": "CNC1[C@H](O)C(O[C@@H]2C(O)C(O[C@H]3O[C@H]([C@@H](C)NC)CC[C@H]3N)[C@@H](N)C[C@H]2N)OC[C@]1(C)O", "note": "(stereo partly specified)", "protection from virus-induced death": "-0.423%"}, {"smiles": "CCN1CCC(n2cc(CNc3cc(Cl)c4ncc(C#N)c(Nc5ccc(F)c(Cl)c5)c4c3)nn2)CC1", "protection from virus-induced death": "2.87%"}]}]}
